# Reference: PubChem BioAssay (EPA / NIEHS)
# Results filed as inconclusive are left out. Activity calls are given as the source filed them. Rule for the calls, unless noted: active = hit-call score of the fitted dose curve at least 0.9, where 1 is the maximum; inactive = score below 0.9.
# Key:
# [1] = ATG_NFI_CIS: Attagene CIS-FACTORIAL HepG2 Assay for human Nuclear Factor I (NFI) (AID 2282989); conditions: HepG2 cis-regulatory reporter, NFI response element transcription; actives raise or lower the signal
# Procedure, shortened: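 Transfected HepG2 liver cells, exposed 24 h, supplied total RNA for oligo(dT) reverse transcription and reporter-specific PCR. Labelled, HpaI-cut fragments were sized by capillary electrophoresis; DMSO set the baseline for bidirectional fitting.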
# [2] = target: Myc proto-oncogene protein (Homo sapiens) (UniProt P01106); experiment: ATG_Myc_CIS: Attagene CIS-FACTORIAL HepG2 Assay for human Myelocytomatosis (Myc) Proto-Oncogene Transcription Factor (AID 2282990); conditions: HepG2, Attagene cis-reporter transcription factor activity; actives raise or lower the signal
# Procedure, shortened: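 Fluorescence intensity of reporter-specific cDNA fragments, separated by capillary electrophoresis, gives the signal. Transfected HepG2 cells carrying cis-promoter reporter constructs are incubated with compound for 24 h; DMSO serves as baseline.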
# [3] = ATG_NF_kB_CIS: Attagene CIS-FACTORIAL HepG2 Assay for human Nuclear Factor Kappa B (NF-kB) (AID 2282991); conditions: HepG2 Attagene cis-factorial NF-kB reporter mRNA; actives raise or lower the signal
# Procedure, shortened: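 Fluorescence of labelled RT-PCR products separated by capillary electrophoresis gives reporter mRNA levels from transfected HepG2 cells exposed 24 h; values are fitted in both directions relative to DMSO.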
# [4] = ATG_NRF2_ARE_CIS: Attagene CIS-FACTORIAL HepG2 Assay for human Nuclear Factor Erythroid 2 Related Factor 2 (NFR2) response to Antioxidant Response Elements (ARE) (AID 2282992); conditions: HepG2 Attagene ARE/NRF2 reporter, transcription factor activity; actives raise or lower the signal
# Procedure, shortened: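 HepG2 cells transiently transfected with multiplexed cis-element reporter constructs, 24 h after chemical dosing; reporter mRNA quantified by RT-PCR, fluorescent primer extension, HpaI digestion and capillary electrophoresis. Bidirectional fit relative to DMSO.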
# [5] = ATG_Oct_MLP_CIS: Attagene CIS-FACTORIAL HepG2 Assay for human Octamer-Binding Transcription Factor (Oct) (AID 2282993); conditions: HepG2 Attagene cis-factorial Oct reporter, mRNA; actives raise or lower the signal
# Procedure, shortened: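 Using HepG2 cells bearing transfected cis-reporter constructs, mRNA induction was read after 24 h by fluorescent RT-PCR and capillary electrophoresis, with DMSO defining baseline for gain- or loss-of-signal fits.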
# [6] = target: Cellular tumor antigen p53 (Homo sapiens) (UniProt P04637); experiment: ATG_p53_CIS: Attagene CIS-FACTORIAL HepG2 Assay for human p53 Transcription Factor (AID 2282994); conditions: HepG2 p53 cis-element reporter, Attagene mRNA; actives raise or lower the signal
# Procedure, shortened: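 HepG2 cells transiently transfected with cis-regulated multiple reporter transcription units, dosed 24 h. Reporter mRNA measured by RT-PCR, 6-FAM primer extension, HpaI digestion and capillary electrophoresis; bidirectional fit relative to DMSO.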
# [7] = BSK_3C_TissueFactor: BioMAP Diversity Plus: 3C Assay for Tissue Factor Biomarker Activity (AID 2282997); conditions: BioMAP 3C HUVEC, tissue factor biomarker readout; actives raise or lower the signal
# Procedure, shortened: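 Human vascular primary cells (umbilical vein endothelium) received test chemical; Tissue Factor was determined by ELISA at 24 h, and both gain and loss of signal versus DMSO were fitted.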
# [8] = BSK_3C_uPAR: BioMAP Diversity Plus: 3C Assay for Urokinase-type plasminogen activator receptor (uPAR) Biomarker Activity (AID 2282998); conditions: BioMAP 3C HUVEC, uPAR biomarker ELISA; actives raise or lower the signal
# Procedure, shortened: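 In this endothelial cell-based assay, human umbilical vein primary cells were treated with chemicals and harvested at 24 h. uPAR was quantified using ELISA, with gains or losses fitted relative to DMSO controls.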
# [9] = BSK_3C_VCAM1: BioMAP Diversity Plus: 3C Assay for Vascular cell adhesion molecule 1 (VCAM1) Biomarker Activity (AID 2282999); conditions: BioMAP 3C HUVEC, VCAM1 ELISA, cytokine-stimulated; actives raise or lower the signal
# Procedure, shortened: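 Human umbilical vein endothelial cells (3C system), biomarker read by ELISA 24 h after dosing; bidirectional fit against DMSO baseline. Cytotoxicity tracked by SRB total-protein staining in parallel cultures at biomarker time.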
# [10] = BSK_4H_Eotaxin3: BioMAP Diversity Plus: 4H Assay for Eotaxin 3 Biomarker Activity (AID 2283000); conditions: primary human endothelial cells (HUVEC); actives raise or lower the signal;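 note: CCL26 protein level quantified by ELISA in parallel with SRB cytotoxicity check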
# Procedure, shortened: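 Readout is Eotaxin-3 (CCL26) level by ELISA in primary human umbilical vein endothelial cells harvested 24 h after chemical exposure; activity fitted in both directions against DMSO control.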
# [11] = target: human Peroxisome Proliferator-activated Receptor delta (PPARd), PPARD (gene 5467) (UniProt Q03181); experiment: ATG_PPARd_TRANS: Attagene TRANS-FACTORIAL HepG2 Assay for human Peroxisome Proliferator-activated Receptor delta (PPARd) (AID 2283002; active = hit-call score of the fitted dose curve at least 0.9, where 1 is the maximum)
# Procedure, shortened: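 Fluorescence from capillary electrophoresis of labelled RT-PCR reporter fragments gives the signal; DMSO sets baseline. Cells: HepG2 transiently carrying GAL4-UAS reporter units plus chimeric nuclear receptor-Gal4 proteins, exposed to chemicals for 24 h.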
# [12] = read-out: Intercellular Adhesion Molecule 1 (ICAM1), ICAM1 (gene 3383); experiment: BSK_3C_ICAM1: BioMAP Diversity Plus: 3C Assay for Intercellular Adhesion Molecule 1 (ICAM1) Biomarker Activity (AID 2283003); conditions: primary human endothelial cells (HUVEC); actives raise or lower the signal
# Procedure, shortened: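 Human vascular endothelial primary cells, 3C conditions, 24 h treatment. ICAM-1 by ELISA.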
# [13] = target: Retinoic acid receptor alpha (Homo sapiens) (UniProt P10276); experiment: ATG_RARa_TRANS: Attagene TRANS-FACTORIAL HepG2 Assay for human Retinoic Acid Receptor alpha (RARa) (AID 2283005; active = hit-call score of the fitted dose curve at least 0.9, where 1 is the maximum)
# Procedure, shortened: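 HepG2 transiently transfected with multiplex GAL4-UAS reporter units including a human RARa–GAL4 chimera; 24 h compound exposure. Reporter mRNA quantified by RT-PCR, 6-FAM labeling and capillary electrophoresis; gain of signal versus DMSO.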
# [14] = BSK_3C_Proliferation: Cell Proliferation Assessment in the BioMAP Diversity Plus: 3C Assay (AID 2283006); conditions: primary human endothelial cells (HUVEC);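 for AC50: potency may reflect either rise or fall in cell number versus DMSO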
# Procedure, shortened: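 Proliferation of human vascular endothelial primary cells after 48 h dosing, quantified as SRB-stained protein at 560 nm relative to DMSO.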
# [15] = target: Peroxisome proliferator-activated receptor gamma (Homo sapiens) (UniProt P37231); experiment: ATG_PPARg_TRANS: Attagene TRANS-FACTORIAL HepG2 Assay for human Peroxisome Proliferator-activated Receptor-gamma (PPARg) (AID 2283007; active = hit-call score of the fitted dose curve at least 0.9, where 1 is the maximum)
# Procedure, shortened: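 Twenty-four hours after chemical dosing of transiently transfected HepG2 cells, isolated RNA was converted to cDNA, reporter sequences amplified and 6-FAM-labelled, then HpaI-digested and analysed by capillary electrophoresis. Signal increase against DMSO was fitted.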
# [16] = target: Nuclear receptor subfamily 1 group I member 2 (Homo sapiens) (UniProt O75469); experiment: ATG_PXR_TRANS: Attagene TRANS-FACTORIAL HepG2 Assay for human Pregnane X Receptor (PXR) (AID 2283008; active = hit-call score of the fitted dose curve at least 0.9, where 1 is the maximum)
# Procedure, shortened: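 HepG2 cells transiently transfected with GAL4-UAS reporter units and PXR-Gal4 chimera, exposed 24 h. Reporter mRNA quantified by RT-PCR, fluorescent labelling, HpaI digestion and capillary electrophoresis; gain of signal vs DMSO.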
# [17] = target: human Retinoic Acid Receptor gamma (RARg), RARG (gene 5916) (UniProt P13631); experiment: ATG_RARg_TRANS: Attagene TRANS-FACTORIAL HepG2 Assay for human Retinoic Acid Receptor gamma (RARg) (AID 2283009; active = hit-call score of the fitted dose curve at least 0.9, where 1 is the maximum)
# Procedure, shortened: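 HepG2, RARg-GAL4 TRANS system, 24 h exposure; reporter mRNA by RT-PCR + CE fluorescence; increase over DMSO.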
# [18] = target: human Peroxisome Proliferator-activated Receptor alpha (PPARa), PPARA (gene 5465) (UniProt Q07869); experiment: ATG_PPARa_TRANS: Attagene TRANS-FACTORIAL HepG2 Assay for human Peroxisome Proliferator-activated Receptor alpha (PPARa) (AID 2283001; active = hit-call score of the fitted dose curve at least 0.9, where 1 is the maximum)
# Procedure, shortened: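 Measures transcriptional activity of an exogenous chimeric PPARa-Gal4 protein in transiently transfected HepG2 cells after 24 h dosing. Reporter mRNA quantified via RT-PCR and capillary electrophoresis; DMSO served as negative control.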
# [19] = target: human RAR-related Orphan Receptor beta (RORb), RORB (gene 6096) (UniProt Q92753); experiment: ATG_RORb_TRANS: Attagene TRANS-FACTORIAL HepG2 Assay for human RAR-related Orphan Receptor beta (RORb) (AID 2283010; active = hit-call score of the fitted dose curve at least 0.9, where 1 is the maximum)
# Procedure, shortened: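 In this TRANS-format test, human HepG2 cells express chimeric NR-Gal4 fusion proteins driving GAL4-UAS reporters. After 24 h dosing, reporter transcripts are measured by fluorescent RT-PCR/capillary electrophoresis, with DMSO as negative control.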
# Chain of Myc proto-oncogene protein (Homo sapiens) (P01106 whole entry, looked up, the tested form may be a part): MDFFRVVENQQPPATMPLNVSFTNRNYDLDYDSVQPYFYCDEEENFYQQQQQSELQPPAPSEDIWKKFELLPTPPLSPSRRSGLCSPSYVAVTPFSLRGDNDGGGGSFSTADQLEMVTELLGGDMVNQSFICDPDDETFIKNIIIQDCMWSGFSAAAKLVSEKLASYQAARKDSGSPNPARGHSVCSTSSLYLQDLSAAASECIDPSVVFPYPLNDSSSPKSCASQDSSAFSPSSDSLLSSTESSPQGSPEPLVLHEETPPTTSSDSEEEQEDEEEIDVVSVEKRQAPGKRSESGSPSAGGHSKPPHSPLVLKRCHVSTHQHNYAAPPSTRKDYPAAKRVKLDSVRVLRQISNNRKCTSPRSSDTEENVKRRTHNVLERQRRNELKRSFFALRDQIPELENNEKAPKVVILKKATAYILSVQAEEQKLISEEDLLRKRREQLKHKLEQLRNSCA
# Chain of Cellular tumor antigen p53 (Homo sapiens) (P04637 whole entry, looked up): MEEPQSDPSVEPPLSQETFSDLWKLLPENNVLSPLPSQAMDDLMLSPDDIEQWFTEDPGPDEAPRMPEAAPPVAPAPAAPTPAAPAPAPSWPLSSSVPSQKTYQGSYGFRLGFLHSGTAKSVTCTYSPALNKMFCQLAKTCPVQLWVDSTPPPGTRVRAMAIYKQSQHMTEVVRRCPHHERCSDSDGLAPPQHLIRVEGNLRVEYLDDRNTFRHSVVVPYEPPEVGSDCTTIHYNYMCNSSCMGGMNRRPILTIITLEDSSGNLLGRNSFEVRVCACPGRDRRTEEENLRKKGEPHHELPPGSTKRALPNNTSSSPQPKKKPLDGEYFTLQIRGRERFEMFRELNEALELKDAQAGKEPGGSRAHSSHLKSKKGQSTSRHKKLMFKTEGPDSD
# Chain of human Peroxisome Proliferator-activated Receptor delta (PPARd), PPARD (gene 5467) (Q03181 whole entry, looked up, the tested form may be a part): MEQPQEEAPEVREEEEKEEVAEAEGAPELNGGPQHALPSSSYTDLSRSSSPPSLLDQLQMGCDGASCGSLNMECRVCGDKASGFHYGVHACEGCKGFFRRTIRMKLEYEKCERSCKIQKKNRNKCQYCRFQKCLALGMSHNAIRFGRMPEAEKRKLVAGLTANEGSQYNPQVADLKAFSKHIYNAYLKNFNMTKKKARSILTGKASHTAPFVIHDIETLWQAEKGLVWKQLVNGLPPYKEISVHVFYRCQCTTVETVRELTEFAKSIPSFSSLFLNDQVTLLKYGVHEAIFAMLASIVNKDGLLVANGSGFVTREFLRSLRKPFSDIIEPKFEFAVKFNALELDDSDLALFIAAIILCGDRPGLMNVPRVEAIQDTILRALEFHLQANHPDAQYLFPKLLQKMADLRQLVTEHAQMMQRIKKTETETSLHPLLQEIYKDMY
# Chain of Peroxisome proliferator-activated receptor gamma (Homo sapiens) (P37231 whole entry, looked up): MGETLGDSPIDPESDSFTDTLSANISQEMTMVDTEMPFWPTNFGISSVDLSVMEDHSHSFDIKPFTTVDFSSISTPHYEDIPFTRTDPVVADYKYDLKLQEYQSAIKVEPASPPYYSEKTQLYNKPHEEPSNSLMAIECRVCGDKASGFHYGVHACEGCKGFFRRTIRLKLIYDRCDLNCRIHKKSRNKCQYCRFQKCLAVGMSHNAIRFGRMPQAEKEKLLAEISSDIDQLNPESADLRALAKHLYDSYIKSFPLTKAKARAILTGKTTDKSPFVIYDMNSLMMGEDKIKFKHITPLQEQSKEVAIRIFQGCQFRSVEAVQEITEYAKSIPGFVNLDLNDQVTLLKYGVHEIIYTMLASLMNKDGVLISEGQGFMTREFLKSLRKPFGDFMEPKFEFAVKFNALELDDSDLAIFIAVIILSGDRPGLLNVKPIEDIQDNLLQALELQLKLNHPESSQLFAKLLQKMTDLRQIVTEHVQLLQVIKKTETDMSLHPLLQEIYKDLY
# Chain of human Peroxisome Proliferator-activated Receptor alpha (PPARa), PPARA (gene 5465) (Q07869 whole entry, looked up, the tested form may be a part): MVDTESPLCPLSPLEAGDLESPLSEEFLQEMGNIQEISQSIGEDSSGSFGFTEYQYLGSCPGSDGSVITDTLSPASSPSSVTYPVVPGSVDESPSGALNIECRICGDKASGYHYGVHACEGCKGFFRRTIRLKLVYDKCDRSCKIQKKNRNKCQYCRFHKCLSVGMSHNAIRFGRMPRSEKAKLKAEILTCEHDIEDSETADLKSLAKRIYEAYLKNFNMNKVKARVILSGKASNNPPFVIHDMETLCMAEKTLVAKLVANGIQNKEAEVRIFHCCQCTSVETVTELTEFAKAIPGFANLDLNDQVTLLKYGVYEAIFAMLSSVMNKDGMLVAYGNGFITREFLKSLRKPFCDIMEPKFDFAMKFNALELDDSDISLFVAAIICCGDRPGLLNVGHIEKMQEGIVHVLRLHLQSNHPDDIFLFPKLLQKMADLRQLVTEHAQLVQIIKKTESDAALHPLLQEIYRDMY
# Chain of Nuclear receptor subfamily 1 group I member 2 (Homo sapiens) (O75469 whole entry, looked up, the tested form may be a part): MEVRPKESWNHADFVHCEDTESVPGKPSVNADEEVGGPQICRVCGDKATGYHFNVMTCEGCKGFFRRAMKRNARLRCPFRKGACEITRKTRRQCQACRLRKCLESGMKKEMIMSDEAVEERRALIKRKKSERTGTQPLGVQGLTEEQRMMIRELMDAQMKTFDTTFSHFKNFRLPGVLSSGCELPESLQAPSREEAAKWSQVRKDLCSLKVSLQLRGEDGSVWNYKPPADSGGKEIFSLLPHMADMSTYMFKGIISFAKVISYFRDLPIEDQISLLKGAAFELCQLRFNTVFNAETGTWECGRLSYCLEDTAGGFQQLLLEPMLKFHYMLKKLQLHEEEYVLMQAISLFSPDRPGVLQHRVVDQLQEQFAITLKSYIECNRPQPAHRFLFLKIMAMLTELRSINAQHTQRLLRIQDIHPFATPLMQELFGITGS
# Chain of human Retinoic Acid Receptor gamma (RARg), RARG (gene 5916) (P13631 whole entry, looked up, the tested form may be a part): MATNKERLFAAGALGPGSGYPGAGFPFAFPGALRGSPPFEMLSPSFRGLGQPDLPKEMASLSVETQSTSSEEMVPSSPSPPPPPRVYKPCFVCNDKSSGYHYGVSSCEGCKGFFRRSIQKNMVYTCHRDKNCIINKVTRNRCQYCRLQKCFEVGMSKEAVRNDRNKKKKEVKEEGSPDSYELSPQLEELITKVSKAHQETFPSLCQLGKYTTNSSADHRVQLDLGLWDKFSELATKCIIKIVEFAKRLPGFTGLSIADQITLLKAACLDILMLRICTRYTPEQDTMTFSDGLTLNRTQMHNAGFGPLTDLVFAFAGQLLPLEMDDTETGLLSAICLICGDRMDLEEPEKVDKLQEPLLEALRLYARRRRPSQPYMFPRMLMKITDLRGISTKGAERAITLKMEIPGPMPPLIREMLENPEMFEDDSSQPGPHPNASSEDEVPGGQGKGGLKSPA
# Chain of Retinoic acid receptor alpha (Homo sapiens) (P10276 whole entry, looked up, the tested form may be a part): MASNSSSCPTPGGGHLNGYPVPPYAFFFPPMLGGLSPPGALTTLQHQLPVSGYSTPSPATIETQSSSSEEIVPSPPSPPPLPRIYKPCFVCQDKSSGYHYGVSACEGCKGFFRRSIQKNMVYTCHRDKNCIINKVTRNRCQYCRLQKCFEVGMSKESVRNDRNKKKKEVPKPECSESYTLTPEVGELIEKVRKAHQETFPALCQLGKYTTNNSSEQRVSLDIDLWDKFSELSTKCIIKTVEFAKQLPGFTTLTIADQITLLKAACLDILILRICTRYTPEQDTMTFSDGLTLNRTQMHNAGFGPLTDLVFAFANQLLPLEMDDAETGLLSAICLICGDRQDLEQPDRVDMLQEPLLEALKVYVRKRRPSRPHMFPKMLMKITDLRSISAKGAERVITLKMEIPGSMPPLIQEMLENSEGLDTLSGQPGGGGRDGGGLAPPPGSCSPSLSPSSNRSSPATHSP
# Chain of human RAR-related Orphan Receptor beta (RORb), RORB (gene 6096) (Q92753 whole entry, looked up, the tested form may be a part): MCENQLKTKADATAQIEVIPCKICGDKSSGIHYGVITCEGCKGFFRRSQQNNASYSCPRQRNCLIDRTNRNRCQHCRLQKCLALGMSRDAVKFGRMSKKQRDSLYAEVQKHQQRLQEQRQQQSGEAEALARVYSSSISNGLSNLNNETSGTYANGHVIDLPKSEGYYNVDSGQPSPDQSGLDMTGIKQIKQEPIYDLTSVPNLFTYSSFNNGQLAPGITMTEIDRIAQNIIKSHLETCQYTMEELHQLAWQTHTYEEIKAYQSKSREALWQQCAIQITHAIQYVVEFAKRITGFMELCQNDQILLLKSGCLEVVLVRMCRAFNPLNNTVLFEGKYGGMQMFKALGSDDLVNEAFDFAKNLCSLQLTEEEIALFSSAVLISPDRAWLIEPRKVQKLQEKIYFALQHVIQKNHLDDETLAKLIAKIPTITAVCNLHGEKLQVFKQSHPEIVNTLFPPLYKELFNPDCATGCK
smiles,measurement,setting,value
C1=Cc2cccc3cccc1c23,outcome,[1],inactive
same,outcome,[2],inactive
same,outcome,[3],inactive
same,outcome,[4],inactive
same,outcome,[5],inactive
same,outcome,[6],inactive
same,outcome,[7],inactive
same,outcome,[8],inactive
same,outcome,[9],inactive
same,outcome,[10],inactive
same,outcome,[11],inactive
same,outcome,[12],inactive
same,outcome,[13],inactive
same,outcome,[14],inactive
same,outcome,[15],inactive
same,outcome,[16],inactive
same,outcome,[17],inactive
CCC(C)c1ccc(O)cc1 (stereo unspecified),outcome,[1],inactive
same,outcome,[2],inactive
same,AC50,[3],100 µM (active)
same,AC50,[4],67.3 µM (active)
same,AC50,[5],67.9 µM (active)
same,outcome,[6],inactive
same,outcome,[7],inactive
same,outcome,[8],inactive
same,outcome,[9],inactive
same,outcome,[10],inactive
same,outcome,[18],inactive
same,outcome,[12],inactive
same,outcome,[14],inactive
same,outcome,[16],inactive
c1ccc(N=Nc2ccccc2)cc1,outcome,[1],inactive
same,outcome,[2],inactive
same,outcome,[3],inactive
same,AC50,[4],61.2 µM (active)
same,outcome,[5],inactive
same,outcome,[6],inactive
same,outcome,[7],inactive
same,outcome,[8],inactive
same,outcome,[9],inactive
same,outcome,[10],inactive
same,outcome,[18],inactive
same,outcome,[12],inactive
same,outcome,[14],inactive
same,AC50,[15],43 µM (active)
same,outcome,[16],inactive
Brc1ccc(Oc2ccccc2)cc1,AC50,[1],158 µM (active)
same,outcome,[2],inactive
same,outcome,[3],inactive
same,AC50,[4],74 µM (active)
same,AC50,[5],177 µM (active)
same,outcome,[6],inactive
same,outcome,[7],inactive
same,outcome,[8],inactive
same,outcome,[9],inactive
same,outcome,[10],inactive
same,outcome,[12],inactive
same,outcome,[14],inactive
same,outcome,[15],inactive
same,outcome,[16],inactive
Nc1ccc([N+](=O)[O-])cc1,outcome,[1],inactive
same,outcome,[2],inactive
same,outcome,[3],inactive
same,outcome,[4],inactive
same,outcome,[5],inactive
same,outcome,[6],inactive
same,outcome,[7],inactive
same,outcome,[8],inactive
same,outcome,[9],inactive
same,outcome,[10],inactive
same,outcome,[18],inactive
same,outcome,[12],inactive
same,outcome,[14],inactive
same,outcome,[16],inactive
CCCSC(=O)N(CCC)CCC,outcome,[1],inactive
same,outcome,[2],inactive
same,outcome,[3],inactive
same,outcome,[4],inactive
same,outcome,[5],inactive
same,outcome,[6],inactive
same,outcome,[7],inactive
same,outcome,[8],inactive
same,outcome,[9],inactive
same,outcome,[10],inactive
same,outcome,[11],inactive
same,outcome,[12],inactive
same,outcome,[14],inactive
same,outcome,[16],inactive
Cc1ccc(N)cc1,outcome,[1],inactive
same,outcome,[2],inactive
same,outcome,[3],inactive
same,outcome,[4],inactive
same,outcome,[5],inactive
same,outcome,[6],inactive
same,outcome,[7],inactive
same,outcome,[8],inactive
same,outcome,[9],inactive
same,outcome,[10],inactive
same,outcome,[18],inactive
same,outcome,[12],inactive
same,outcome,[14],inactive
same,outcome,[19],inactive
O=C(N[C@H](c1ccccc1)[C@@H]1CN2CCC1CC2)c1c(Cl)ccc(C(F)(F)F)c1Cl,outcome,[1],inactive
same,outcome,[2],inactive
same,outcome,[3],inactive
same,AC50,[4],3.02 µM (active)
same,outcome,[5],inactive
same,outcome,[6],inactive
same,outcome,[7],inactive
same,AC50,[8],17.7 µM (active)
same,outcome,[9],inactive
same,outcome,[10],inactive
same,outcome,[11],inactive
same,outcome,[12],inactive
same,AC50,[14],29.7 µM (active)
same,AC50,[16],0.226 µM (active)
